Screening results (PubChem BioAssay)
BoNT F protease: BoNT F light chain protease inhibition. Multiplex microsphere protease cleavage assay, flow cytometry. inhibition, % at 10 µM. 360,000 tested, 0.22% active; in the data active = inhibition above about 35%, passing the limit was not always enough; inconclusive = no clear call, values can overlap the other calls; also: plate controls were buffer without enzyme for full effect and enzyme alone for no effect
Anthrax LF inh2: blocks Bacillus anthracis lethal factor protease. AID 588501. P15917. 360,000 tested, 0.12% active. inhibition, % at 10 µM. multiplex microsphere protease cleavage assay, LF; also: plate controls were buffer without enzyme for full effect and enzyme alone for no effect
BoNT-A LC inh2: blocks Botulinum neurotoxin A light chain protease | 360,000 tested, 0.17% active | inhibition, % at 10 µM | multiplex microsphere protease substrate cleavage, flow cytometry; also: plate controls were buffer without enzyme for full effect and enzyme alone for no effect
Bead autofluor: flagged as autofluorescent in microsphere protease counterscreen. 360,000 tested, 3.1% active. compound autofluorescence counterscreen, microsphere flow cytometry; hits give high values. fluorescence intensity (test concentration not listed). AID 624483; in the data active = fluorescence intensity above about 16000; inconclusive = no clear call, values can overlap the other calls
MazEF act: MazEF (E. coli) toxin RNase activation. P0AE70. FAM/BHQ RNA-DNA oligo cleavage fluorescence, 5 h. activation, % at 20 µM. 350,000 tested, 0.32% active; in the data active = activation above about 50%
Numbers without * were called inactive. Sampled rows, rich in hits. Any-hit rate of the full collection: about 3.7%. Rule as the data show it, unless noted: active = inhibition above about 30%; inconclusive = no clear call, values can overlap the other calls; inactive = below that.

For O=C(CSc1nncn1-c1ccccc1)Nc1ccc(F)cc1F the results were BoNT F protease -2, Anthrax LF inh2 4, BoNT-A LC inh2 0, Bead autofluor 5172 and MazEF act 3.
`Cc1c(C(=O)N2CCN(Cc3ccccc3)CC2)oc2c1C(=O)CC(C)(C)C2` gave BoNT F protease -4, Anthrax LF inh2 3, BoNT-A LC inh2 -1, Bead autofluor 5933 and MazEF act -4.
Screening Cn1c(CNC(=O)c2ccco2)nnc1SCC(=O)c1ccc(F)cc1 returned BoNT F protease -8, Anthrax LF inh2 1, BoNT-A LC inh2 1, Bead autofluor 5378 and MazEF act 3.
For CCCCNC(=O)CCCCCn1c(=O)[nH]c2cc(OC)c(OC)cc2c1=O the results were BoNT F protease -1, Anthrax LF inh2 -11, BoNT-A LC inh2 inconclusive, Bead autofluor 19264* and MazEF act 1.
COc1ccc(-c2c(NC(=O)c3ccco3)oc3c(C)cccc3c2=O)cc1OC was read as BoNT F protease 3, Anthrax LF inh2 -2, BoNT-A LC inh2 0, Bead autofluor 5444 and MazEF act 3.
For Cn1c(=O)oc2cc(S(=O)(=O)N3CCOCC3)ccc21 the results were BoNT F protease 0, Anthrax LF inh2 -4, BoNT-A LC inh2 0, Bead autofluor 2942 and MazEF act 8.
Screening Cc1ccc2oc(-c3ccc(NC(=O)c4ccc5c(c4)OCO5)cc3)nc2c1 returned BoNT F protease 10, Anthrax LF inh2 -6, BoNT-A LC inh2 0, Bead autofluor 9825 and MazEF act -50.
`COc1ccccc1C(=O)Nc1ccnn1C1CCN(Cc2cnn(C)c2C)CC1` gave BoNT F protease 8, Anthrax LF inh2 0, BoNT-A LC inh2 0, Bead autofluor 5188 and MazEF act 2.
Screening COc1ccc(C(=O)O/N=C(\N)Cc2ccc(Cl)cc2)cc1OC returned BoNT F protease -4, Anthrax LF inh2 7, BoNT-A LC inh2 0, Bead autofluor 3250 and MazEF act 1.
`CCOc1ccc(C(=O)COc2ccc(NC(C)=O)cc2)cc1` gave BoNT F protease 5, Anthrax LF inh2 -2, BoNT-A LC inh2 0, Bead autofluor 3073 and MazEF act -5.
`COCCCn1c(Cc2ccccc2)nnc1SCC(=O)N1CCCCC1` gave BoNT F protease -2, Anthrax LF inh2 0, BoNT-A LC inh2 -2, Bead autofluor 22748* and MazEF act -13.
`Cc1cccc(Oc2coc3cc(OC(=O)c4cc5ccccc5oc4=O)ccc3c2=O)c1` gave BoNT F protease -1, Anthrax LF inh2 -1, BoNT-A LC inh2 inconclusive, Bead autofluor 20697* and MazEF act -24.
For CCOCCc1nn2c(=O)cc(CSCC(=O)Nc3ccccc3)nc2s1 the results were BoNT F protease -35, Anthrax LF inh2 -5, BoNT-A LC inh2 -22, Bead autofluor 11535 and MazEF act 3.
`Cc1c(Cl)cccc1N1C(=O)C2ON(c3ccccc3)C(c3cccnc3)C2C1=O` (centres undefined) gave BoNT F protease -2, Anthrax LF inh2 2, BoNT-A LC inh2 0, Bead autofluor 21730* and MazEF act 0.
N#Cc1ccc(Cn2c(-c3ccc(F)cc3)noc2=O)cc1 was read as BoNT F protease inconclusive, Anthrax LF inh2 22, BoNT-A LC inh2 2, Bead autofluor 3809 and MazEF act 7.
For Brc1ccccc1OCCCn1cnc2ccccc21 the results were BoNT F protease 3, Anthrax LF inh2 -1, BoNT-A LC inh2 1, Bead autofluor 19986* and MazEF act -5.
`Fc1ccc(-[n+]2nc(Nc3ccccc3)sc2-c2c3ccccc3cc3ccccc23)cc1` gave BoNT F protease -17, Anthrax LF inh2 18, BoNT-A LC inh2 15, Bead autofluor 3757 and MazEF act 15.
`CCCNC(=O)COc1ccc2c(=O)c(Oc3ccccc3F)coc2c1` gave BoNT F protease -3, Anthrax LF inh2 0, BoNT-A LC inh2 0, Bead autofluor 2409 and MazEF act 1.
Screening N#Cc1ccccc1NC(=O)CNc1ccccc1N1CCCCC1 returned BoNT F protease -4, Anthrax LF inh2 -4, BoNT-A LC inh2 inconclusive, Bead autofluor 22615* and MazEF act -4.
Screening COc1ccc(-c2c[n+]3c4n2CCCCC4=C(c2ccc(Br)cc2)C3)cc1 returned BoNT F protease -16, Anthrax LF inh2 2, BoNT-A LC inh2 inconclusive, Bead autofluor 22490* and MazEF act 15.
`COc1ccc(C(=O)c2nc3c(n2O)CCCC3)cc1OC` gave BoNT F protease -21, Anthrax LF inh2 -1, BoNT-A LC inh2 -3, Bead autofluor 4898 and MazEF act -1.
O=C(NNC(=O)C1CCCCC1)c1cnccn1 was read as BoNT F protease 4, Anthrax LF inh2 1, BoNT-A LC inh2 3, Bead autofluor 22696* and MazEF act -6.
Screening O=C(NCCNC(=O)c1ccccc1)c1ccccc1 returned BoNT F protease 3, Anthrax LF inh2 1, BoNT-A LC inh2 1, Bead autofluor 4755 and MazEF act 8.
`CCn1c(=O)cc(OCC(=O)NCc2cccnc2)c2ccccc21` gave BoNT F protease -3, Anthrax LF inh2 0, BoNT-A LC inh2 inconclusive, Bead autofluor 23271* and MazEF act -6.
For Cn1c(-c2ccc(C=O)s2)nc2c3ccccc3c3ccccc3c21 the results were BoNT F protease 40*, Anthrax LF inh2 48*, BoNT-A LC inh2 79*, Bead autofluor 2883 and MazEF act -412.
`O=C(CNCc1cccc(Cl)c1)N1CCc2ccccc2C1` gave BoNT F protease -1, Anthrax LF inh2 5, BoNT-A LC inh2 0, Bead autofluor 4140 and MazEF act 5.
For CCc1ccc(C(=O)c2oc3nc(C)cc(C)c3c2N)cc1 the results were BoNT F protease -3, Anthrax LF inh2 -5, BoNT-A LC inh2 -3, Bead autofluor 20259* and MazEF act 2.
Screening CCn1c(SCC(=O)NNC(=O)c2ccccc2)nnc1-c1ccncc1 returned BoNT F protease -3, Anthrax LF inh2 -3, BoNT-A LC inh2 inconclusive, Bead autofluor 22311* and MazEF act -4.
Screening O=C(NCc1ccc(Cl)cc1)C1CCN(C(=O)c2ccc(Cl)cc2)CC1 returned BoNT F protease 6, Anthrax LF inh2 -2, BoNT-A LC inh2 3, Bead autofluor inconclusive and MazEF act -6.
`CCOc1ccc2nc(NC(=O)C3(C)CC3(Br)Br)sc2c1` (centres undefined) gave BoNT F protease inconclusive, Anthrax LF inh2 36*, BoNT-A LC inh2 -2, Bead autofluor 3937 and MazEF act 5.
O=C(NCc1cccnc1)c1sc2ccccc2c1Cl was read as BoNT F protease -7, Anthrax LF inh2 -2, BoNT-A LC inh2 inconclusive, Bead autofluor 24841* and MazEF act -5.
Cn1c(SCCOc2ccccc2Cl)nnc1-c1ccncc1 was read as BoNT F protease 3, Anthrax LF inh2 1, BoNT-A LC inh2 0, Bead autofluor 10205 and MazEF act -2.
